From ChEMBL document CHEMBL3988442, “University of Dundee, Small-Polar-MMV Screening Library” (2021) come the findings set out here.

Screen size: about 69,000 compounds; about 30 (0.04%) showed an effect of 50% or more. Shown is part of a subset that was picked to be rich in strong results.

The test deals with T1, Histidine--tRNA ligase (Trypanosoma cruzi (strain CL Brener)) (UniProt Q4DA54).
T1 sequence (whole entry): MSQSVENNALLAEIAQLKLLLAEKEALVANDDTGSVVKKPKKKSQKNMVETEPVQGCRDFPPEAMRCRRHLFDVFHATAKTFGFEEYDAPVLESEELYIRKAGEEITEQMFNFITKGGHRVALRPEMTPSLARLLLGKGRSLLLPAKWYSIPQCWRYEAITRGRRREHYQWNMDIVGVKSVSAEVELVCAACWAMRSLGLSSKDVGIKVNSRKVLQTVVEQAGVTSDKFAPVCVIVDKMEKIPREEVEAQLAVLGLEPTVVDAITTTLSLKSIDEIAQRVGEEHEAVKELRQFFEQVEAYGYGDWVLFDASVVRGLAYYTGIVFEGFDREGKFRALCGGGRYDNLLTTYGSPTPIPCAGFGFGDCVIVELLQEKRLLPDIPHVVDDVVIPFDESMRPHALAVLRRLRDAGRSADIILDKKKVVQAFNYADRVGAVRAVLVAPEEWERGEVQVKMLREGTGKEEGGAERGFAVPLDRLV
Description: Trypanosoma cruzi histidyl tRNA synthetase (Tc-HisRS). Also on record: scale not given: direction of the effect not stated beside the values. The conditions noted are these: 30 µM. Format: functional.
For the molecule `CN1CCCCC1c1ncc2c(n1)CCN(Cc1ccc(Cl)c(F)c1)C2` (stereo not drawn), the Percent Effect amounted to 30%.

Take `CCCOCC1CCN(C(=O)Cn2cccc(OC)c2=O)C1` (stereo not drawn): the Percent Effect worked out at 10.3%. Next, `Cn1nc(Cn2ccnc2)c2c1CN(c1nccs1)C2`: 66.7%; `Cc1cnc(N2C[C@@H]3[C@@H](C2)OCC(=O)N3C)nc1`: 7.36%; `Cn1cc(NC(=O)N2CCCC2c2ccccn2)ccc1=O` (stereo not drawn): 69.3%. As for `CNc1nc2c(s1)C(c1ccccc1Cl)CC(=O)N2` (stereo not drawn), the figure is 17.4%; as for `O=C1[C@H]2CN(c3cnccn3)C[C@H]2CN1CC1CC1`, 7.22%. As for `CCc1cc(N[C@H]2CC[C@@H](N)CC2)n2nc(C)c(C)c2n1`, the figure is 1.34%; as for `Cn1cc(N2C(=O)CC[C@@H]3[C@H]2CCN3C(=O)c2cscn2)cn1`, 8.16%.

As for `COC(=O)c1ccc(CNC(=O)Nc2ccc(=O)n(C)c2)cc1`, the Percent Effect was 7.79%. As to `NCC1CCN(C2CCN(c3ccc(-c4ccco4)cc3)CC2)C1` (stereo not drawn), the Percent Effect is 50.6%. Take `COc1ccc(C2CC(=O)Nc3nc(N4CCOCC4)sc32)cc1` (stereo not drawn): the Percent Effect turned out to be -2.48%. For `CN(C)C(=O)[C@H]1C[C@@H]2CN(S(=O)(=O)c3ccccc3)C[C@H]1O2`, the Percent Effect was 5.91%.

On to `COc1ccc(C2CC(=O)Nc3nc(N4CCOCC4)sc32)c(OC)c1` (stereo not drawn), for which the Percent Effect was determined as 72%. Consider `Cc1csc(CN2CC[C@H]3C[C@H](c4nnc(C)[nH]4)O[C@@H]3C2)n1`, for which the Percent Effect is -2.48%. `O=C1CC[C@@H]2[C@@H](CCN2C(=O)C2CCOCC2)N1CC1CC1`: the Percent Effect is 0%. With `Cc1cc(=O)n(C)cc1NC(=O)Cc1ccc(C(F)(F)F)cc1`, the Percent Effect turned out to be 14.2%. In the case of `O=C(NCc1ccccc1)[C@H]1C[C@@H]2CN(S(=O)(=O)C3CC3)C[C@H]1O2`, the Percent Effect was found to be 6.01%. As to `CN(C)C(=O)[C@@H]1CCO[C@@H]2CCN(Cc3ccccc3)C[C@@H]21`, the Percent Effect came to 5.88%.

Take `CN(CC1CC1)c1ccc2ccc(C(=O)NC3CCCCC3)cn12`: the Percent Effect was 42.8%.

For the molecule `Cc1ccc(N2CC[C@H]3O[C@H](C(=O)N4CCCCO4)CC[C@H]32)nn1`, the Percent Effect is -1.11%.

For `Cn1ccnc1CN1C[C@H]2CN(S(=O)(=O)c3ccccc3)CCN2C1=O`, the Percent Effect came out at -1.49%.

As to `CC(C)Oc1ccccc1C1CC(=O)Nc2nc(N3CCOCC3)sc21` (stereo not drawn), the Percent Effect worked out at 1.24%. On to `COCCN1CCN(c2ccc3ccc(C(=O)NC4CC4)cn23)CC1`, for which the Percent Effect turned out to be 35%. With `CCCn1cc(NC(=O)c2ccc(S(C)(=O)=O)cc2)ccc1=O`, the Percent Effect worked out at 56.7%. Next, `COc1ccc(CN2CCN(C(=O)N(C)C)[C@@H]3CS(=O)(=O)C[C@@H]32)cc1F`: 3.06%; `c1cc(CN2C[C@@H]3OCCN(CC4CCCO4)[C@@H]3C2)co1` (stereo partly drawn): 2.94%. `O=C(CO[C@@H]1CC[C@H]2[C@H]1OCCN2Cc1ccccn1)N1CCCC1`: the Percent Effect is 7.53%. For `Cc1ccc(CN2C[C@@H]3COC[C@]3(COc3ccc(C#N)cn3)C2)o1`, the Percent Effect turned out to be 4.39%.

Consider `O=C1O[C@@H]2CN(Cc3ccccc3F)C[C@@H]2N1CCCN1CCOCC1`, for which the Percent Effect was 10.2%.

In the case of `C1CC(CN2C[C@@H]3C[C@@H](c4nnc(C5CC5)o4)O[C@@H]3C2)C1`, the Percent Effect came out at 0%. Take `CC(C)=CCN1CCN(Cc2nc3ccccc3[nH]2)[C@H]2CS(=O)(=O)C[C@H]21`: the Percent Effect came out at 4.35%.

Take `Cc1ccccc1C(=O)N1CC[C@@H]2CN(c3ncccn3)CCO[C@@H]2C1`: the Percent Effect stood at 0.98%.

Turning to `CC(C)NC(=O)[C@H]1C[C@@H]2CN(C(=O)NCc3ccccc3)C[C@H]1O2`, the Percent Effect is 9.09%. Next, `Cn1cc(NC(=O)NCc2ccoc2)ccc1=O`: 72.7%; `CSc1ncccc1C(=O)N1C[C@H]2CC[C@@H]1CN(c1ncccn1)C2`: 1.67%. As for `O=C(c1ccco1)N1CCO[C@@H]2CN(Cc3nccs3)CC[C@@H]2C1`, the figure is 2.21%. As for `Cc1cccc(CN2CC[C@@H]3[C@@H](CO[C@H]3CNc3ncccn3)C2)n1`, the figure is 10.5%; as for `O=C(c1ccc(F)cc1)N1C[C@@H]2COC[C@]2(COc2cccnc2)C1`, 8.47%; as for `O=C1N(CC2CC2)CCC12CCN(c1ncccn1)CC2`, 4.51%. Turning to `CN(C)C(=O)COC[C@]12COC[C@H]1CN(Cc1ccccc1)C2`, the Percent Effect was 4.67%. `Cc1ccc(N2CCCC3(COCCN(c4nccs4)C3)C2)nn1` (stereo not drawn): the Percent Effect turned out to be 12.4%. Take `COc1cccc(-c2ncc(CN3CC[C@H]4CC[C@@H](C3)N4)s2)c1`: the Percent Effect was determined as 7.88%.

Take `CC(C)(O)CCc1cccc(C(=O)NCc2cnn3cccnc23)c1`: the Percent Effect was 1.82%. Next, `O=C1CC(c2ccccc2C(F)(F)F)c2sc(N3CCOCC3)nc2N1` (stereo not drawn): 33.5%; `CC(=O)N1CCO[C@@H]2CN(C(=O)c3ccc4ccccc4c3)CC[C@@H]2C1`: -5.75%. Next, `CN(C)C(=O)CN1C[C@H]2CCN(C(=O)c3ccccc3)CC[C@H]2S1(=O)=O`: 4.3%. Next, `CCCn1cc(NC(=O)c2ccncc2)ccc1=O`: 38.3%; `CC/N=c1/c(NC(=O)C2CC2)c(O)oc2ccccc12`: 3.51%. For `CCc1nccn1CC(=O)N1C[C@H]2CC[C@@H]1CN(c1ncccn1)C2`, the Percent Effect is 5.46%. `O=C(Cn1c(=O)nc2n1C(=O)N(c1ccccc1)C2)NC1CCCCC1`: the Percent Effect came out at 6.06%. As to `CO[C@H]1C[C@@H]2CN(C(=O)c3ccc(C)s3)C[C@@H]2C1`, the Percent Effect turned out to be 8.05%. Turning to `COc1ccc(OC)c(C2CCN(CC(C)(C)N3CCOCC3)C2)c1` (stereo not drawn), the Percent Effect amounted to 8.29%.
